Screening results deposited in PubChem by several laboratories.
TcdB GH inh = inhibitors of Clostridioides difficile toxin B glycohydrolase; TcdB glycohydrolase enzymatic assay, plate reader; inhibition, % at 9.99 µM; 350,000 tested, 0.24% active
PrPC TRFRET = reduces human prion protein on the cell surface | P04156 | cell surface PrPC, TR-FRET read-out | inhibition, % at 13.8 µM | 370,000 tested, 0.43% active; in the data active = inhibition above about 24%
Yp Topo-I inh = blocks Yersinia pestis topoisomerase I activity. Y. pestis Topo-I cleavage product accumulation, plate reader. activity, % at 10 µM. 360,000 tested, 0.064% active. AID 504884; in the data active = activity above about 50%, passing the limit was not always enough
FBA Mtb inh = inhibitors of M. tuberculosis fructose-bisphosphate aldolase. P9WQA3. purified M. tuberculosis FBA, fluorescence read-out. inhibition, % at 1 µM. 360,000 tested, 2.3% active. AID 588726; in the data active = inhibition above about 27%
Target sequence (P9WQA3 whole entry, looked up): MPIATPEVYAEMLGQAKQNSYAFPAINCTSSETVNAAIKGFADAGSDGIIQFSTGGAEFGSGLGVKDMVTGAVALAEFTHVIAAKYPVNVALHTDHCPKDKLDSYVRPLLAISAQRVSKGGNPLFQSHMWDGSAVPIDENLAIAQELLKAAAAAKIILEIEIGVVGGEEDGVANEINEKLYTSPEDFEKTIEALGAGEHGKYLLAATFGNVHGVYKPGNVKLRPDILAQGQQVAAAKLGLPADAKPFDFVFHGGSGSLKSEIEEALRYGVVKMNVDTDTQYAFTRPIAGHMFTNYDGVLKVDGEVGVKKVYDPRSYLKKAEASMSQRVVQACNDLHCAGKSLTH
GDH-TPI counter-1 = counter-screen for M. tuberculosis FBA inhibitors: GDH-TPI coupled enzymes; GDH-TPI coupled enzyme counterscreen, NADH absorbance; inhibition, % at 4.8 µM; 360,000 tested, 1.2% active; AID 588335; in the data active = inhibition above about 30%
Mtb FBA inh conf = confirmation of M. tuberculosis fructose-bisphosphate aldolase inhibitors; shares compounds with FBA Mtb inh; purified M. tuberculosis FBA, fluorescence read-out; inhibition, % at 1 µM; 5,600 tested, 78% active; AID 651616; in the data active = inhibition above about 27%
GDH-TPI counter-2 = inhibits GDH-TPI coupling enzymes, flagging Mtb FBA hits; shares compounds with FBA Mtb inh; GDH-TPI coupled enzyme counterscreen, fluorescence; inhibition, % at 1 µM; 5,600 tested, 81% active; AID 652141
GDH-TPI DR = counter-screen for M. tuberculosis FBA inhibitors: GDH-TPI dose response. GDH-TPI coupled enzyme assay, fluorescence, artifact counterscreen. 170 tested, 79% active. IC50, µM. shares compounds with FBA Mtb inh; call rule not given here
Of the large screens only hits and unclear results are named; the others gave an inactive call (follow-up assays come after a bar, where shown). This is a sample that favours compounds with a hit; in the whole collection about 3.2% have one here. Rule as the data show it, unless noted: active = inhibition above about 10%; inactive = the rest.

O=C(O)CCn1c(-c2ccccc2)cc2ccccc21	FBA Mtb inh 57.8 | Mtb FBA inh conf inactive | GDH-TPI counter-2 15.9
O=C(Nc1ccccc1)N1CC(=O)N2[C@H](CO)[C@H](c3ccc(C#CC4CC4)cc3)[C@@H]2C1	none (no result: PrPC TRFRET, Yp Topo-I inh, FBA Mtb inh, GDH-TPI counter-1)
COc1ccc(NC(=O)N(C)C[C@@H]2Oc3ccc(NS(=O)(=O)c4c(C)noc4C)cc3C(=O)N([C@H](C)CO)C[C@@H]2C)cc1	none (no result: PrPC TRFRET, Yp Topo-I inh, FBA Mtb inh, GDH-TPI counter-1)
CCC1(c2ccc(F)cc2)NC(=O)N(CC(=O)Nc2ccc(-c3nc4ccc(C)cc4s3)cc2)C1=O (stereo unspecified)	FBA Mtb inh 41.4 (no result: TcdB GH inh) | Mtb FBA inh conf active | GDH-TPI counter-2 149.6
CCOC(=O)COc1ccccc1C1Nc2ccccc2C(=O)N1c1cccc(Cl)c1 (stereo unspecified)	FBA Mtb inh 36.4 | Mtb FBA inh conf active | GDH-TPI counter-2 active
CC(=O)OC(C)(C)C1Cc2cc3ccc(=O)oc3cc2O1 (stereo unspecified)	FBA Mtb inh 104.1 | Mtb FBA inh conf inactive | GDH-TPI counter-2 inactive
C[C@H](NC(=O)C[C@@H]1C[C@H]2c3cc(NC(=O)CN(C)C)ccc3O[C@H]2[C@H](CO)O1)c1ccccc1	none (no result: PrPC TRFRET, Yp Topo-I inh, FBA Mtb inh, GDH-TPI counter-1)
O=C(C[C@H]1C=C[C@@H](NC(=O)c2ccc3c(c2)OCO3)[C@H](CO)O1)NC1Cc2ccccc2C1	none (no result: PrPC TRFRET, Yp Topo-I inh, FBA Mtb inh, GDH-TPI counter-1)
COc1cccc2c(=O)c(C/C=C(/C)Cl)c(C)[nH]c12	FBA Mtb inh 39 (no result: TcdB GH inh) | Mtb FBA inh conf 50 | GDH-TPI counter-2 42
Cc1ccc(/C=C2\SC(=S)N(c3c(C)n(C)n(-c4ccccc4)c3=O)C2=O)cc1	none
Cc1ccc(O)c(Nc2c3ccccc3nc3ccccc23)c1	FBA Mtb inh 99.2 | Mtb FBA inh conf active | GDH-TPI counter-2 active
CCN1CCN(C(=O)Nc2cccc3ccccc23)CC1	FBA Mtb inh 44 (no result: TcdB GH inh) | Mtb FBA inh conf 71 | GDH-TPI counter-2 72
Nc1nc2c(c3c1c(=O)oc1ccccc13)CCCCC2	FBA Mtb inh 38 (no result: TcdB GH inh) | Mtb FBA inh conf inactive | GDH-TPI counter-2 inactive
C[C@H]1CN([C@@H](C)CO)C(=O)c2cccc(NS(=O)(=O)c3ccc(Cl)cc3)c2O[C@H]1CN(C)C	none (no result: PrPC TRFRET, Yp Topo-I inh, FBA Mtb inh, GDH-TPI counter-1)
Cc1cc(C)cc(N2C(=O)NC(=O)/C(=C\c3cccn3-c3ccc(Cl)cc3)C2=O)c1	none (no result: TcdB GH inh)
CN1CCN(C(=O)C[C@H]2C[C@@H]3c4cc(NC(=O)CC5CC5)ccc4O[C@@H]3[C@H](CO)O2)CC1	none (no result: PrPC TRFRET, Yp Topo-I inh, FBA Mtb inh, GDH-TPI counter-1)
NC(=S)N/N=C/c1ccc(-c2ccc(Cl)c(Cl)c2)o1	none (no result: TcdB GH inh)
Cc1ccc(S(=O)(=O)Nc2ccc3c(c2)C(=O)N([C@H](C)CO)C[C@@H](C)[C@@H](CN(C)C(=O)NC(C)C)OCCCC[C@@H](C)O3)cc1	none (no result: PrPC TRFRET, Yp Topo-I inh, FBA Mtb inh, GDH-TPI counter-1)
CCc1cc(=O)oc2cc(C)cc(OC(C)C(=O)NCCCn3ccnc3)c12 (stereo unspecified)	FBA Mtb inh 54 | Mtb FBA inh conf inactive | GDH-TPI counter-2 inactive
CNC(=O)/C(C#N)=C/c1c(N2CCN(c3ccccc3)CC2)nc2c(C)cccn2c1=O	FBA Mtb inh 37 | Mtb FBA inh conf inactive | GDH-TPI counter-2 inactive
Cc1c(C)c2ccc(OC(C)C(=O)NCCCn3ccnc3)c(C)c2oc1=O (stereo unspecified)	FBA Mtb inh 55 | Mtb FBA inh conf 67 | GDH-TPI counter-2 51
O=C(Nc1cccc2ccccc12)N1CCc2ccccc2C1	FBA Mtb inh 43 | Mtb FBA inh conf inactive | GDH-TPI counter-2 inactive | GDH-TPI DR inactive
CC1OC2(C)OC(=N)C1(C#N)C(C#N)(C#N)C2c1ccccc1 (stereo unspecified)	FBA Mtb inh 53.5 | Mtb FBA inh conf 62.5 | GDH-TPI counter-2 49.6
CC(C)COC(=O)C(C)Nc1n[nH]c(=S)[nH]c1=O (stereo unspecified)	FBA Mtb inh 52.6 | Mtb FBA inh conf inactive | GDH-TPI counter-2 inactive
Cc1cc(=O)oc2cc(OCC(=O)N3CCCC3)c(Cl)cc12	FBA Mtb inh 31 | Mtb FBA inh conf inactive | GDH-TPI counter-2 24
CCOC(=O)Nc1nnc(-c2ccc(OC)cc2)s1	FBA Mtb inh 52 (no result: TcdB GH inh) | Mtb FBA inh conf 158 | GDH-TPI counter-2 121
O=c1c2c(nc3cc(-c4ccccc4)[nH]n13)CCC2	FBA Mtb inh 44 (no result: TcdB GH inh) | Mtb FBA inh conf 111 | GDH-TPI counter-2 98
NS(=O)(=O)c1ccc(CCNC(=O)c2ccc3c(c2)N(Cc2ccccc2)CCS3)cc1	FBA Mtb inh 68 | Mtb FBA inh conf inactive | GDH-TPI counter-2 inactive
CO[C@@H]1CN(C)C(=O)c2cc(NC(=O)c3nc4ccccc4s3)ccc2OC[C@@H](C)N(Cc2cncnc2)C[C@@H]1C	none (no result: PrPC TRFRET, Yp Topo-I inh, FBA Mtb inh, GDH-TPI counter-1)
COc1ccc(C(=O)NN/C(=N/S(=O)(=O)c2ccc(C)cc2)c2ccccc2)cc1	FBA Mtb inh 58.6 | Mtb FBA inh conf active | GDH-TPI counter-2 active
C[C@H](CO)N1C[C@H](C)[C@H](CN(C)S(=O)(=O)c2ccccc2)Oc2c(NC(=O)Nc3ccc4c(c3)OCO4)cccc2C1=O	none (no result: PrPC TRFRET, Yp Topo-I inh, FBA Mtb inh, GDH-TPI counter-1)
Cc1ccc(C(=O)/C=C\NCc2ccccc2)cc1	none
O=C(C[C@@H]1C=C[C@H](NC(=O)Nc2ccccc2F)[C@@H](CO)O1)NCc1ccc(Cl)cc1	none (no result: PrPC TRFRET, Yp Topo-I inh, FBA Mtb inh, GDH-TPI counter-1)
CCCNC(=O)c1c(N)n(-c2cccc(OC)c2)c2nc3ccccc3nc12	FBA Mtb inh 68 | Mtb FBA inh conf inactive | GDH-TPI counter-2 inactive
Cc1cc(=O)oc2cc(OCC(=O)N3CCC(O)CC3)c(Cl)cc12	none
Cc1cc2[nH]c(=O)c(=O)[nH]c2cc1S(=O)(=O)NCc1ccccc1	FBA Mtb inh 33.1 | Mtb FBA inh conf 72.0 | GDH-TPI counter-2 65.1
Cc1nn(C)cc1-c1cc(C(=O)O)c2ccccc2n1	FBA Mtb inh 82 | Mtb FBA inh conf inactive | GDH-TPI counter-2 inactive | GDH-TPI DR 3.3
CCc1c(C)nc2ncnn2c1N1CCCC(C(=O)Nc2cc(F)ccc2C)C1 (stereo unspecified)	FBA Mtb inh 28.4 (no result: TcdB GH inh) | Mtb FBA inh conf inactive | GDH-TPI counter-2 inactive
CCN1CC=C2C(C#N)=C(N)C(C#N)(C#N)C(CCc3ccccc3)C2C1 (stereo unspecified)	FBA Mtb inh 36.1 (no result: TcdB GH inh) | Mtb FBA inh conf 74.2 | GDH-TPI counter-2 64.5
O=C(CN1C(=O)C2C3C=CC(C3)C2C1=O)Nc1ccc(F)cc1 (stereo unspecified)	none
Cc1ccc(-c2nnc(-c3ccc4c(c3)OCO4)o2)cc1	FBA Mtb inh 27.0 | Mtb FBA inh conf 74.8 | GDH-TPI counter-2 55.0
CCCCS(=O)(=O)Nc1ccc2ncn(C)c(=O)c2c1	FBA Mtb inh 35.3 | Mtb FBA inh conf inactive | GDH-TPI counter-2 inactive
Cc1ccc(S(=O)(=O)Nc2ccc3c(c2)CC(=O)N([C@@H](C)CO)C[C@H](C)[C@@H](CN(C)S(=O)(=O)c2c(C)noc2C)O3)cc1	none (no result: PrPC TRFRET, Yp Topo-I inh, FBA Mtb inh, GDH-TPI counter-1)
COc1ccccc1-c1ccc2c(c1)O[C@@H](CN(C)C(=O)c1cccnc1)[C@H](C)CN([C@H](C)CO)S2(=O)=O	none (no result: PrPC TRFRET, Yp Topo-I inh, FBA Mtb inh, GDH-TPI counter-1)
